Assay outcomes: PubChem, National Center for Advancing Translational Sciences (NCATS)
CHX counter: affects cycloheximide protein synthesis inhibition readout, counter-screen | cell reporter, cycloheximide protein synthesis inhibition counterscreen | max response, % | hit rate 12% among 300,000; in the data active = max response mostly above about 13%, no sharp cut-off; inactive = mostly below about 14%; also: read at 38.3 µM for the half of the compounds with a filed dose; 0% is about no effect
AmpC no deterg: inhibitors of E. coli AmpC beta-lactamase without detergent; hit rate 0.52% among 330,000; AID 485341; Potency, µM (titrated, usually from 57.1 µM), inactives show at the highest dose activity change, negative = inhibition, usual class: inhibitors; AmpC nitrocefin hydrolysis, absorbance 480 nm, 0.0001% Triton;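 also: potency is read from the fitted curve at half-maximal effect; plate controls were no compound for no effect and no enzyme for full effect; nearly all actives have a fitted effect of over 20% in size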
Target sequence (P00811 whole entry, looked up): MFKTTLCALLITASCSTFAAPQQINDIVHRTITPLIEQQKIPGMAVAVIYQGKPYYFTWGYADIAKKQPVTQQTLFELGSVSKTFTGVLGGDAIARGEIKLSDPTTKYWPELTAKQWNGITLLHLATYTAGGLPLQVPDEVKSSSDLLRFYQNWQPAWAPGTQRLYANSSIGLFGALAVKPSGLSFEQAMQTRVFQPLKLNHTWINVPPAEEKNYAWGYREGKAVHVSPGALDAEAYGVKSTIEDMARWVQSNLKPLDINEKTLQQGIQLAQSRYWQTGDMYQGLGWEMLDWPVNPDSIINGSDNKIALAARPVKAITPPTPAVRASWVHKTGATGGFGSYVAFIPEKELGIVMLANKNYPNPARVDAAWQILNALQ
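AmpC (5.3 nM in the dispensed reagent) in 20 mM phosphate pH 7.0 with 0.01% (detergent screen) or 0.0001% Triton X-100 was preincubated with compounds for 15 min at room temperature. Nitrocefin was then added from an 800 uM solution, and hydrolysis was followed at 480 nm.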
AMA1 RON2 block: AMA1-RON2 (P. falciparum) interaction inhibition | AlphaScreen AMA1-biotinylated RON2 peptide binding | Potency, µM (titrated, usually from 58.2 µM), inactives show at the highest dose activity change, negative = inhibition, usual class: inhibitors | hit rate 0.2% among 360,000 | AID 720542;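 also: potency is read from the fitted curve at half-maximal effect; 0% = vehicle wells and -100% = peptide control; nearly all actives have a fitted effect of over 45% in size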
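AMA1 (3D7) with his tag at 25 nM final met compounds first, then biotinylated RON2 peptide at 25 nM; detection used donor plus acceptor beads, 10 µg/mL apiece, read by AlphaScreen after 30 min at room temperature.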
AmpC inh detg: blocks E. coli AmpC beta-lactamase in detergent assay; P00811; AmpC hydrolysis of nitrocefin, absorbance 480 nm, 0.01% Triton; Potency, µM (titrated, usually from 114 µM), without a hit: at the highest dose activity change, negative = inhibition, most hits filed as inhibitors; hit rate 0.041% among 370,000; AID 485294;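 also: potency is read from the fitted curve at half-maximal effect; 0% = no-compound wells and -100% = no-enzyme wells; nearly all actives have a fitted effect of over 25% in size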
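20 mM phosphate pH 7.0 + 0.01% (detergent screen) or 0.0001% Triton X-100; 5.3 nM AmpC reagent; cpd preinc 15 min RT; nitrocefin (800 uM stock) to start; A480 q20 s × 4 min; Activity was normalised to no-enzyme and no-compound control wells.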
Shiga toxin inh: inhibitors of Shiga toxin in Vero cells | Vero cells, Shiga toxin protein synthesis inhibition reporter | inhibition, % at 38.7 µM | hit rate 9.2% among 290,000; in the data active = inhibition mostly above about 28%, no sharp cut-off; inactive = mostly below about 43%; also: 0% is about no effect
SARS PLP yeast: SARS-CoV PLP inhibition in yeast; S. cerevisiae expressing SARS-CoV PLpro, growth rescue; Potency, µM (top dose mostly 32.9 µM), for the others: at the highest dose activity, positive = growth rescue, most hits filed as activators; hit rate 0.19% among 330,000; AID 485353; calls by dose curve; also: potency is read from the fitted curve at half-maximal effect; 0% is about no effect; nearly all actives have a fitted effect of over 55% in size
Starred values were filed as active, the others as inactive; ? = inconclusive; / = no result given; [ ] = remark or other dose. The full list was thinned out, with hits kept by preference. Unless noted, calls follow the shape of the dose curve; as a rule, active = well fitted curve in the direction sought with a large enough effect; inconclusive = small, poorly fitted or top-dose-only effect, or another doubt; inactive = no such curve, though single readings can be large; an effect the other way counts as inactive or inconclusive.

SMILES	CHX counter	AmpC no deterg	AMA1 RON2 block	AmpC inh detg	Shiga toxin inh	SARS PLP yeast
COCCNC(=O)Cn1cc2c(n1)CCC(C)C2 (centres undefined)	-11	-11%	-1%	?	-14	-4%
COc1ccc(-c2nc3ccccn3c2C=O)cc1	45*	-12%	-8%	?	70*	-34%
C[C@H](CO)N1C[C@H](C)[C@@H](CN(C)S(=O)(=O)c2ccc(C#N)cc2)OCc2cnnn2CCCC1=O	/	/	11%	/	/	/
CC(C)C(=O)Nc1ccc(C(=O)NNC(=S)NC(=O)c2cccs2)cc1	-3	-31%	82%	-19%	-10	-21%
O=C(Nc1ccccc1)Nc1cc([N+](=O)[O-])ccc1F	6	-34%	5%	?	29	-13%
S=C1NC[C@H](Cc2ccccc2)N1CCCCC1CCCCC1	11*	-3%	-8%	16%	42*	-2%
C[C@@H]1CN([C@H](C)CO)S(=O)(=O)c2ccc(-c3cccc(C(=O)N(C)C)c3)cc2O[C@H]1CN(C)C(=O)Nc1ccc(F)cc1	/	/	1%	/	/	/
CCCCc1c(-c2cccc(Br)c2)ncn1CCc1ccccc1OC	/	/	-20%	/	/	/
O=C(CSc1ccccn1)Nc1ccc2c(c1)CCC2	/	-25%	5%	-21%	/	0%
O=C(Nc1ccc(Br)cc1)c1cccc(OC(=S)N2CCOCC2)c1	19*	-46%	-18%	?	50*	-4%
CCOc1ccc(NC(=O)c2cc(SC)ccc2Cl)cc1	1	-38%	6%[2.32 µM]	?	-5	3%
CCc1ccc(OCC(=O)N/N=C(\C)c2ccc(O)cc2O)cc1	-2	-30%	76%	4%	-10	17%
Cc1ccc(NC(=O)c2ccc3nc[nH]c3c2)cc1C	46*	-23%	-2%	0%	74*	9%
COc1cc(CC(=O)OCC(=O)Nc2ccccc2C#N)cc(OC)c1OC	/	-2%	4%	-5%	/	3%
CCCCCC(=O)Nc1ccc(Cl)cn1	39*	-6%	16%	?	61*	-2%
COc1cccc(OC)c1C(=O)Nc1ccc2c(c1)Cc1ccccc1-2	10	27%	-19%	-1%	10	-2%
N/C(=N\c1nc2ccccc2o1)NC(=O)/C=C/c1ccccc1	0	5µM*	95%	-4%	-7	-1%
COc1ccc(C2CC(c3ccccc3)=NN2C(=O)CSc2ncccn2)cc1 (centres undefined)	-3	-8%	-14%	9%	8	30%
CCOc1ccc(NC(=O)C(C)Sc2nccn2C)cc1 (centres undefined)	17*	-3%	-9%	-5%	9	-1%
COc1cc([N+](=O)[O-])ccc1NC(=O)COC(=O)C=C(C)C	0	-8%[11.4 µM]	0%	?	-3	-1%
CN1C(=O)C2(Nc3ccccc3-c3nc4ccccc4n32)c2ccccc21 (centres undefined)	7	-5%	-2%	-3%	6	0%
Cc1cc(OC(C)C(=O)NCC2CCCO2)cc(C)c1Cl (centres undefined)	-2	62%	11%	-3%	-1	2%
O=C(Nc1ccsn1)c1ccc(Cl)cc1Cl	41*	-12%	14%	-7%	47*	1%
COc1cc(C(C)=O)ccc1Oc1ncnc2c1cnn2-c1ccccc1	1	-21%	-9%	-10%	1	-6%
COc1ccc(Cc2c(-c3cccc(Cl)c3)nc3cc(C)c(Br)c(C)n23)c(C)c1	/	/	8%	/	/	/
SMILES	CHX counter	AmpC no deterg	AMA1 RON2 block	AmpC inh detg	Shiga toxin inh	SARS PLP yeast
CCCC(=O)c1ccc(N2CCC(C)CC2)c(F)c1	43*	-11%	16%	-1%	60*	-14%
O=C(c1ccc(Br)cc1)c1cc2ccc(O)cc2oc1=O	10	-34%	-5%	2%	25	-7%
Cc1ccc(OCc2ccc(C(=O)N3CCCC3)o2)c([N+](=O)[O-])c1	18	29%	3%	-4%	24	-7%
Cc1cc(C)cc(NC(=O)c2cccnc2)c1	-1	-13%	-4%	-13%	2	-8%
CC(C)NC(=O)NC(=O)COc1ccc(Br)cc1Br	130*	-18%	1%	4%	75*	-13%
O=C(O)/C=C/C(=O)NCCc1cccc(Cl)c1	-2	-6%	-5%	-6%	11	-3%
CC1=C/C(=C\c2ccc(Br)o2)C(=O)O1	0	-11%	-9%	-22%	-6	3%
CCC(=O)NC(=S)Nc1ccc(NC(=O)c2ccc(Br)o2)cc1	16	-31%	4%	-4%	112*	4%
CCCCCN=Cc1c(C)[nH]n(-c2nc3ccccc3s2)c1=O	16*	51%	5%	?	9	-22%
CC(=O)c1cccc(Nc2c([N+](=O)[O-])c(=O)oc3ccccc23)c1	-3	-13%	-3%	8%	-11	-4%
Cc1cc(N2CCCCC2)nc2ccc(NC(=O)CCC(=O)NCCC(C)C)cc12	35*	50%	-4%	1%	49*	4%
CN(C)[C@@H]1C(=O)C(C(N)=O)=C(O)[C@@]2(O)C(=O)C3=C(O)c4c(O)ccc(Cl)c4[C@@](C)(O)C3C[C@@H]12 (some centres undefined)	3	-26%	-20%	?	-2	0%
CC(=O)N1c2ccccc2C2(O)N=C(C)SC12 (centres undefined)	12*	-17%	4%	4%	35	-20%
C/C(=N\NC(=O)c1c([N+](=O)[O-])c(C)nn1C)c1ccc(NC(=O)c2ccc(C)o2)cc1	25*	-2%	23%	-3%	51*	-6%
CC(=O)Nc1cccc(C(=O)/C=C/c2ccc(F)cc2)c1	29*	0%	-10%	-4%	41	-4%
CCCCN(C)CCNC(=O)c1c[nH]c2ccc(S(=O)(=O)N(CC)CC)cc2c1=O	-1	-13%	-1%	-6%	19	2%
CCS(=O)(=O)N1CCN(C(=O)COc2ccc(-c3ccccc3)cc2)CC1	-3	60%	0%	-4%	-14	3%
O=C(Nc1c(C(=O)N2CCOCC2)oc2ccccc12)c1ccccc1Cl	7	27%	3%	-1%	16	0%
Cc1ccn2cc(-c3cccc(NC(=O)C(C)C)c3)nc2c1	23*	-32%	3%	4%	35	-1%
COCCNC(=O)COC(=O)c1ccc(S(=O)(=O)N2CCOCC2)cc1	-3	-19%	13%	0%	-6	-5%
N#CCCS(=O)(=O)c1nnnn1-c1ccccc1	19*	-20%	/	-9%	6	-32%
Cc1ccc(-c2csc(-c3ccncc3)n2)cc1	26*	-15%	-7%	6%	96*	-3%
